Holding throughout (test): NCI-60 one-dose screen, 48 h (100 = growth as untreated, 0 = no growth, -100 = all killed)
Common to all, as to details: 10 µM unless noted

In experiment [1] the test system is NCI-H23 lung.
Experiment [2] concerns NCI-H226 lung.
Experiment [3] deals with NCI-H322M lung.
Experiment [4] concerns HOP-62 NSCLC.
The test system of experiment [5] is NCI-H460 lung.
Experiment [6] deals with HOP-92 NSCLC.
Experiment [7] relates to NCI-H522 lung.
For experiment [8], the system named is A549/ATCC NSCLC.
For experiment [9], the system named is 786-0 renal.
For experiment [10], the system named is COLO 205 colon.

Results on 13 compounds are retold here after PubChem BioAssay (NCI).

The structures appear in SMILES notation. Compounds without any hit were thinned out: in the full panel of roughly 83,000, 20% have a hit.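 Results are percent growth after 48 hours of single-concentration exposure. 100 means growth as in untreated cells, lower positive values show inhibition; negative values down to -100 show cell death.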 Values without a mark were called inactive. The source made the active and inactive calls. The calls were made as follows: active = growth percent below 10; inactive = the rest.

Take `COC(=O)N1CC(Oc2ccccn2)C2CC1c1ccccc1O2` (stereo not given): the growth was 94% in experiment [1]; 104% in experiment [2]; 119% in experiment [3]; 100% in experiment [4]; 100% in experiment [5]; 90.3% in [6]. The growth is 97.6% in experiment [7], 98.6% in experiment [8], 104% in experiment [9] and 102% in experiment [10].

Consider `Cc1ccc(S(=O)(=O)OCCCOS(=O)(=O)c2ccc(C)cc2)cc1`, for which the growth in experiment [1] is 105%; in experiment [2] it was 107%; in experiment [3], 92.3%; in experiment [4], 113%; in [5], 96.5%; in experiment [6], 77.4%. In addition, the growth is 89% in experiment [7], 93.4% in [8], 90.8% in experiment [9] and 110% in [10].

In the case of `N#C/C(=C\c1ccc(-c2cccc(C(F)(F)F)c2)o1)c1ccccc1`, the growth in experiment [1] was 79.7%; in [2], 77.4%; in experiment [3], 86%; in [4], 88.1%; in experiment [5], 97.1%; in experiment [6], 87.5%. The growth is 84.6% in experiment [7], 94.3% in experiment [8], 99.9% in [9] and 101% in [10].

For `CSc1nn2c(-c3ccc4ccccc4c3)ccnc2c1C#N`, the growth in [1] was 33.1%; in experiment [2] it was 24.9%; in experiment [3], 56.2%; in [4], 18.6%; in experiment [5] it was -29.6% (active); in experiment [6], 33.8%. Also, the growth is -23.4% (active) in [7], 5.43% (active) in [8], 22.2% in [9] and 17% in [10].

With `COc1ccc(Nc2ncccc2/C=C/C(=O)c2cc(OC)c(OC)c(OC)c2)cc1`, the growth was -8.11% (active) in [1]; -43.2% (active) in experiment [2]; 52% in [3]; -19.2% (active) in experiment [4]; -44.9% (active) in [5]; -33.8% (active) in experiment [6]. Moreover, the growth in experiment [7] was -76.5% (active); in experiment [8], -57.1% (active); in [9], -64.2% (active); in experiment [10], -77% (active).

As to `COc1cccc(NCc2nnc(Nc3ccc(Cl)cc3)c3ccccc23)c1`, the growth in experiment [1] is 2.05% (active); in experiment [2], -22.9% (active); in [3] it was 3.32% (active); in experiment [4], -17.1% (active); in experiment [5], 0.101% (active); in experiment [6], -32.8% (active). Moreover, the growth in [7] is -43.8% (active); in experiment [8] it was 2.56% (active); in experiment [9] it was -5.76% (active); in experiment [10] it was -22.2% (active).

For the compound `C=C(C)[C@@H]1CC[C@]2(C(=O)N3CCN(C)CC3)CC[C@]3(C)[C@H](CC[C@@H]4[C@@]5(C)CC[C@H](OC(=O)c6ccccc6C(=O)O)C(C)(C)[C@@H]5CC[C@]43C)[C@@H]12`, the growth in experiment [1] is 99.9%; in experiment [2], 99.4%; in experiment [3], 101%; in experiment [4], 98%; in experiment [5], 103%; in [6], 102%. Besides, the growth in experiment [7] was 84.2%; in [8] it was 104%; in experiment [9], 101%; in experiment [10] it was 111%.

For `N#Cc1cccc(C2C3=C(COC3=O)N(CCO)c3cc4c(cc32)CCC4)c1` (stereo not given), the growth in [1] was 23.3%; in experiment [2] it was 28.4%; in experiment [3], 34.2%; in experiment [4] it was 26.3%; in [5], 3.78% (active); in experiment [6] it was 43%. The growth in experiment [7] was -3.91% (active); in experiment [8], 12.3%; in [9] it was 24%; in experiment [10], -26.1% (active).

In the case of `CCN(CC)CCCN1C(=O)c2c(c(C)c3c(oc4ccc(O)cc43)c2C)C1=O`, the growth was 92.7% in [1]; -44.7% (active) in experiment [2]; 81.3% in experiment [3]; 89.9% in experiment [4]; -25.9% (active) in [5]; 69.3% in [6]. Also, the growth in experiment [7] was 80%; in experiment [8], -76.8% (active); in experiment [9], -72.6% (active); in experiment [10], 64%.

For `CNC(C)[C@H]1CCC2C3CC=C4C(=O)[C@@H](NC(=O)C=C(C)C)CC[C@]4(C)C3CC[C@@]21C` (stereo not given in full), the growth was 30.1% in experiment [1]; 46.5% in experiment [2]; 13.9% in experiment [3]; -4.38% (active) in [4]; -24.6% (active) in experiment [5]; 9.2% (active) in experiment [6]. Besides, the growth is 58.5% in experiment [7], 30.3% in experiment [8], 3.96% (active) in experiment [9] and -82.4% (active) in experiment [10].

On to `O=C1/C=C/[C@@H](O)[C@@H]2C[C@@H](O)C[C@H]2/C=C/CCC[C@@H](O)CCO1`, for which the growth was 77.1% in experiment [1]; 77.3% in experiment [2]; 99.3% in [3]; 103% in [4]; 110% in experiment [5]; 98% in experiment [6]. For the same compound, the growth in experiment [7] is 108%; in experiment [8], 89.3%; in [9], 61.5%; in [10], 114%.

`Oc1ccc(/C=C/c2ccc(O)cc2)cc1`: the growth in [1] is 62.2%; in experiment [2], 90.8%; in experiment [3], 58.5%; in experiment [4] it was 71.4%; in experiment [5] it was 34.5%; in experiment [6], 73.2%. Also, the growth was -0.122% (active) in [7], 60.7% in experiment [8], 24.3% in experiment [9] and 134% in [10].

For the compound `C[n+]1ccc(CCc2c[nH]c3ccccc23)cc1`, the growth in [1] is 102%; in experiment [2], 109%; in experiment [3], 93.4%; in experiment [4] it was 69.3%; in [5], 107%; in experiment [6] it was 93.9%. The growth in experiment [7] is 81.4%; in experiment [8] it was 66.2%; in experiment [9] it was 100%; in experiment [10] it was 96.8%.
